Source: PubChem (National Center for Advancing Translational Sciences (NCATS))
Only some compounds are listed: those with a hit (about 18% of all), similar ones and a draw of the others.
TDP1 cell noCPT: qHTS for Inhibitors of human tyrosyl-DNA phosphodiesterase 1 (TDP1): qHTS in cells in absence of CPT. DT40 Tdp1-/- hTDP1 cells, no CPT, ATP luminescence, 48 h. Potency, µM (titrated, usually from 46.2 µM), without a hit: at the highest dose activity change, negative = growth inhibition, most hits filed as inhibitors. 15% of 420,000 active. AID 686978, 2013; note: potency is the fitted concentration of half-maximal effect; nearly all actives have a fitted effect of over 55% in size
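Seeded 400 DT40-hTDP1 cells/well (vehicle DMSO, no 20 nM CPT); pinned compounds; ≥48 hr at 37 °C; CellTiter-Glo luminescence as viability measure.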
Gal4-VP16 FLuc: Gal4-VP16 reporter inhibition counter-screen; 3.5% of 310,000 active; Drosophila S2 Gal4-VP16 UAS-luciferase, luminescence, 20 h; Potency, µM (titrated, usually from 53.6 µM), without a hit: at the highest dose activity, negative = inhibition, most hits filed as inhibitors;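 note: Gal4-VP16 expression switched on by copper sulfate through the metallothionein promoter; potency is the fitted concentration of half-maximal effect; nearly all actives have a fitted effect of over 50% in size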
LDHA block: blocks human lactate dehydrogenase A | P00338 | purified LDHA, NADH/diaphorase-resazurin fluorescence; stronger effect = lower value | activity change, % (values are at about 110 or 230 µM) | 0.15% of 480,000 active; in the data active = activity change below about -30%; inconclusive = mostly about -25% to -30%;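 note: plate controls were DMSO wells for no effect and wells without enzyme for full effect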
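Human LDH5 at 2 nM final in Tris HCl pH 7.4 with 0.06 mM NADH and 0.2 mM pyruvate, reacted 5 minutes at room temperature. Remaining NADH coupled via diaphorase/resazurin; resorufin fluorescence read at 0 and 20 minutes, normalized to enzyme-free and DMSO wells.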
RORg inh: blocks mouse ROR gamma transcriptional activity; P51450; Drosophila S2 Gal4-RORgamma UAS-luciferase reporter, 20 h; Potency, µM (highest dose often 53.6 µM), for the others: at the highest dose activity change, negative = inhibition, actives largely listed as inhibitors; 5.4% of 310,000 active; note: potency is the fitted concentration of half-maximal effect; nearly all actives have a fitted effect of over 60% in size
Target sequence (P51450 whole entry, looked up, the tested form may be a part): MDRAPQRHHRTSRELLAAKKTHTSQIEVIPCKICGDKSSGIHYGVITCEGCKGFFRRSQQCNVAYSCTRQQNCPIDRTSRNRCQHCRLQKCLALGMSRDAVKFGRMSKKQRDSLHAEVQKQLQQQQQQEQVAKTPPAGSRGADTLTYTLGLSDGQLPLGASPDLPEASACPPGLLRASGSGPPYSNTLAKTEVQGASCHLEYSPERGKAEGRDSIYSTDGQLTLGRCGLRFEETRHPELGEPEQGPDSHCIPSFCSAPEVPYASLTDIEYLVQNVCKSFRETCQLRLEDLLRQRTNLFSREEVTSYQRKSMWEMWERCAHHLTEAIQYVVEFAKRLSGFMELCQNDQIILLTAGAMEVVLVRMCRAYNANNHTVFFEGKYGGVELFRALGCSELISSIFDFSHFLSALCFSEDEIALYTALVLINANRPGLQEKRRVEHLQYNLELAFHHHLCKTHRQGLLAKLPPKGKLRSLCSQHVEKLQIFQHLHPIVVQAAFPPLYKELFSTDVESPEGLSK
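A Gal4/UAS one-hybrid system in insect cells: metallothionein-promoter Gal4–ROR gamma fusion plus Photinus luciferase reporter. Copper sulfate 700 uM final, 20 hr ambient incubation, luminescent detection after 10 min with reagent.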
TDP1 cell CPT: DT40-hTDP1 cell growth loss with CPT; 12% of 420,000 active; Potency, µM (top dose mostly 46.2 µM), inactives show top-dose activity change, negative = growth inhibition, usual class: inhibitors; chicken DT40 Tdp1-/-;hTDP1 cells + 20 nM CPT, ATP luminescence, 48 h; note: potency is the fitted concentration of half-maximal effect; nearly all actives have a fitted effect of over 55% in size
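Chicken DT40 Tdp1-/- cells stably complemented with human TDP1 were seeded at 400 cells/well in medium containing 20 nM camptothecin, exposed to pin-transferred compounds, and grown at 37 °C for at least 48 hr. Viability was read as ATP luminescence.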
IL-1B inflam inh: inflammasome signaling inhibition, IL-1 beta readout; activity change, % at 57.5 µM; 4.7% of 360,000 active; AID 743279; THP-1 LPS/ATP IL-1B secretion, AlphaLISA, 16 h; stronger effect = lower value; in the data active = activity change below about -50%; inconclusive = mostly about -30% to -49%
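THP-1 cells pretreated 1 hr with compounds (up to 57.5 uM final), then stimulated with LPS (250 ng/mL final) plus ATP (1.25 mM final); secreted IL-1B measured by AlphaLISA after 16 hr, decreased signal indicating inhibition.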
Starred values were filed as active, the others as inactive; [ ] = another dose, or the depositor's remark. Unless noted, calls come from the whole dose curve; as a rule, active = well fitted curve in the direction sought with a large enough effect; inconclusive = small, poorly fitted or top-dose-only effect, or another doubt; inactive = no such curve, though single readings can be large; an effect the other way counts as inactive or inconclusive. Unless noted, % is set by controls: 0 for no effect and ±100 for the full control effect.

COc1ccc(C(=O)N(Cc2nc(-c3ccc(C)cc3)no2)C2CCCCC2)cc1OC was read as TDP1 cell noCPT inconclusive, Gal4-VP16 FLuc -9%, LDHA block 3, RORg inh -18%, TDP1 cell CPT inconclusive and IL-1B inflam inh -67*.
Screening CCn1nnnc1SCC(=O)c1c(C)c(C)cc(C)c1C returned LDHA block 0.
For CCCCN(C(=O)c1cccnc1OCC)c1c(N)n(Cc2ccccc2)c(=O)[nH]c1=O the results were LDHA block 5.
For CCn1c(=O)c(-c2noc(C(=O)N3CCC(c4ccccc4)C3)n2)nn(-c2ccccc2)c1=O (configuration not stated) the results were LDHA block -3.
Screening CC(=O)Nc1ccc(C(=O)N2CCCC(c3nc(SCc4ccccn4)ncc3C)C2)cc1 (configuration not stated) returned TDP1 cell noCPT -5% and TDP1 cell CPT 17%[9.04 µM].
c1ccc(C(CNCc2ccsc2)N2CCCC2)cc1 (configuration not stated) was read as LDHA block -1.
`COc1cc(C(=O)Nc2ccc(C(=O)c3ccncc3)cc2)cc(OC)c1OC` gave TDP1 cell noCPT 23µM*, LDHA block -7, TDP1 cell CPT 15µM* and IL-1B inflam inh -15.
For Cc1ccc(-c2ccc(CN3C(CC(C)C)C(=O)N(Cc4cn(Cc5ccco5)nn4)CCS3(=O)=O)cc2)cc1 (configuration not stated) the results were TDP1 cell noCPT inconclusive, LDHA block -1, TDP1 cell CPT 4% and IL-1B inflam inh -16.
Screening Cc1ccc(N(Cc2cccs2)C(=O)COc2ccccc2[N+](=O)[O-])cc1 returned TDP1 cell noCPT 23µM*, LDHA block 6 and TDP1 cell CPT 21µM*.
Screening O=C(N1CCN(c2ccccn2)CC1)N1c2ccccc2Sc2ccccc21 returned TDP1 cell noCPT 0.92µM*, Gal4-VP16 FLuc -24%, LDHA block -3, RORg inh 10%, TDP1 cell CPT 0.73µM* and IL-1B inflam inh 34.
`CNC(=S)N1N=C(c2cccs2)CC1c1ccc(OC)cc1` (configuration not stated) gave TDP1 cell noCPT -2%, Gal4-VP16 FLuc -9%, LDHA block -3, RORg inh 20µM*, TDP1 cell CPT -5% and IL-1B inflam inh inconclusive.
Screening N#CN=C1SCCS1 returned TDP1 cell noCPT 15µM*, Gal4-VP16 FLuc -2%, LDHA block -2, RORg inh 1%[10 µM], TDP1 cell CPT 9.2µM* and IL-1B inflam inh 46.
`O=[N+]([O-])c1cc(C(F)(F)F)ccc1NCCNC(=S)Nc1ccc(Cl)cc1` gave TDP1 cell noCPT 18µM*, Gal4-VP16 FLuc inconclusive, LDHA block 0, RORg inh inconclusive, TDP1 cell CPT 29µM* and IL-1B inflam inh -88*.
`Cc1cc(C(=O)Nc2cnc3ccccc3c2)ccc1[N+](=O)[O-]` gave TDP1 cell noCPT -2%, Gal4-VP16 FLuc 6%, LDHA block -12, RORg inh 20%, TDP1 cell CPT 6% and IL-1B inflam inh 24.
CCc1nc2ccc(C(=O)N3CCN(S(=O)(=O)CC)CC3)cn2c1N(CC)Cc1cccc(Br)c1 was read as TDP1 cell noCPT inconclusive, LDHA block -10, TDP1 cell CPT 23µM* and IL-1B inflam inh -22.
CCNc1c(NC(=O)Nc2cccc(OC)c2)c(=O)oc2ccccc12 was read as LDHA block -2.
COc1ccc2nc(NC(=O)c3ccco3)sc2c1 was read as TDP1 cell noCPT inconclusive, Gal4-VP16 FLuc 10µM*, LDHA block -4, RORg inh 10µM*, TDP1 cell CPT inconclusive and IL-1B inflam inh -7.
CCCc1nc(C#N)c(NCCc2ccc(OC)c(OC)c2)o1 was read as LDHA block 8.
`COC(=O)c1ccc(CNC(=O)c2cccc(C)c2C)cc1` gave LDHA block 2.
`S=C(NCCc1ccccc1)Nc1ccccc1I` gave LDHA block -2.
O=C(Nc1nccs1)c1ccc2sc([C@H]3C[C@H](O)[C@@H](CO)O3)nc2c1 was read as TDP1 cell noCPT inconclusive, LDHA block -5, TDP1 cell CPT -28% and IL-1B inflam inh 4.
Screening Oc1ccc(Br)cc1-c1nc2cnccn2c1NC1CCCC1 returned TDP1 cell noCPT inconclusive, Gal4-VP16 FLuc inconclusive, LDHA block 0, RORg inh 22µM*, TDP1 cell CPT inconclusive and IL-1B inflam inh -93*.
Screening CC(C)NC(=O)/C=C/c1cccc(Cl)c1 returned LDHA block -2.
O=C1CN(Cc2ccc(F)c3cccnc23)CCN1 was read as LDHA block 6.
COc1cc(NC(=O)C/C(C)=N/NC(=O)c2ccccn2)c(OC)cc1Cl was read as TDP1 cell noCPT -4%, Gal4-VP16 FLuc 16%, LDHA block -1, RORg inh -26%, TDP1 cell CPT 5% and IL-1B inflam inh -59*.
`CCN1CC(CN(C)Cc2nc(C3CC3)no2)Oc2ccccc21` (configuration not stated) gave LDHA block -24.
`COc1ccc(CN2CCN(CC3CC3)CC2CCO)c(C)c1C` (configuration not stated) gave TDP1 cell noCPT -12%, LDHA block 1, TDP1 cell CPT inconclusive and IL-1B inflam inh -3.
Screening Oc1ccc(/C(Cc2ccccn2)=N\Nc2ccccc2)c(O)c1 returned TDP1 cell noCPT inconclusive, Gal4-VP16 FLuc 3%[10 µM], LDHA block 8, RORg inh 4%, TDP1 cell CPT inconclusive and IL-1B inflam inh -180*.
For O=C(O)CCNC(=O)OCC1c2ccccc2-c2ccccc21 the results were TDP1 cell noCPT inconclusive, Gal4-VP16 FLuc -9%, LDHA block -4, RORg inh 32%, TDP1 cell CPT 8.2µM* and IL-1B inflam inh 30.
